Results reported in PubChem BioAssay AID1626 (SRMLSC, 2009).
Hit rate of the full screen: of about 220,000 compounds, about 2,000 (0.91%) were called active. Not shown: some 2% with an inconclusive outcome. Cut-off read from the data, not from the text of the source: inconclusive = inhibition above about 80% without an active follow-up result; inactive = below that; test concentration not stated here. A selection follows. Results with a measured potency or affinity are listed apart.

Assay: M. tuberculosis H37Rv growth inhibitors, H37Rv strain (AID 1626);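 note: bacteria incubated seven days before Alamar blue readout; 0% = bacteria only wells and 100% = bacteria with antibiotic wells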
Conditions: stronger effect = higher value, concentration not given here

SMILES	inhibition
CCC(C)NC(=O)CCNS(=O)(=O)c1ccc(Br)cc1 (configuration not stated)	-4.65% (inactive)
CCn1nccc1C(=O)Nc1nccs1	-3.43% (inactive)
NS(=O)(=O)c1cccnc1Nc1cccc(C(F)(F)F)c1	3.67% (inactive)
c1ccc(Oc2nc(-c3cccnc3)nc3ccccc23)cc1	8.16% (inactive)
Cc1ccc(Oc2nc(-c3cccnc3)nc3ccccc23)c([N+](=O)[O-])n1	7.05% (inactive)
CCCC(=O)Nc1cc(C(=O)O)ccc1Sc1ccc(C)cc1	-4.31% (inactive)
COC(=O)CCC(=O)NC(=S)Nc1cc(Cl)ccc1Cl	-5.76% (inactive)
O=C(CSCc1ccccc1)Nc1ccc2c(c1)C(=O)NC2=O	-3.24% (inactive)
N#C/C(=C\c1ccc([N+](=O)[O-])cc1)c1ccccn1	7.55% (inactive)
NC(CO)(CO)COCc1ccccc1	5.19% (inactive)
Cc1ccc(/C=C/C(=O)c2ccccc2)cc1	10.3% (inactive)
Cc1ccc(C(=O)/C=C\NCc2ccccc2)cc1	2.13% (inactive)
Cc1ccc(C(=O)/C=C/c2ccc(-c3ccc(C)cc3)o2)cc1	88.2% (inactive)
Cc1ccc(/C=C/C(=O)c2ccc(C)cc2)cc1	3.08% (inactive)
O=C(O)/C=C/c1ccccc1[N+](=O)[O-]	-15.1% (inactive)
O=C(/C=C/c1ccccc1[N+](=O)[O-])c1ccc(F)cc1	49.5% (inactive)
Cc1ccc(C(=O)/C=C/C(=O)O)cc1	1.06% (inactive)
O=C(/C=C/c1ccc(-c2ccccc2)o1)c1ccccc1	12.6% (inactive)
COc1ccc(-c2[nH]n(-c3ccc([N+](=O)[O-])cc3)c(=O)c2C=NCc2ccccc2)cc1	-1.64% (inactive)
C=CCC1(NC(C)c2ccccc2)CCCCC1 (configuration not stated)	-4.87% (inactive)
O=C(Nc1ccc(-c2noc(COc3ccccc3Cl)n2)cc1)c1ccco1	0.69% (inactive)
COc1cc(/C=C2/SC(=O)N(Cc3ccccc3Cl)C2=O)ccc1OCc1ccncc1	3.75% (inactive)
COCCNC(=O)C(c1ccncc1)N(C(=O)c1sc(C)nc1C)c1cccc(C)c1 (configuration not stated)	-4.16% (inactive)
Cc1ccc(NC(=O)c2cc3c(=O)oc4ccc(C)cc4c3s2)nc1	-3.16% (inactive)
Cc1ccc2c(c1)CC1(CN2C)C(=O)NC(=O)N(CCc2ccccc2)C1=O (configuration not stated)	-6.53% (inactive)
Cc1oc(CC(C)C)cc1C(=O)Nc1cccc2ccccc12	-8.7% (inactive)

SMILES	inhibition
Cn1c(=O)[nH]c(=O)c2c1nc(SCC(=O)Nc1ccccc1)n2Cc1ccccc1	4.62% (inactive)
CCn1c(-c2cccnc2Cl)nc2cc(Cl)c(Cl)cc21	13.1% (inactive)
CCOCCCn1c(=S)[nH]c2cc(C(=O)N3CCN(C)CC3)ccc2c1=O	-9.01% (inactive)
CCc1ccc(NC2CC(=O)N(CCc3ccc(OC)c(OC)c3)C2=O)cc1 (configuration not stated)	6.46% (inactive)
O=C(/C=C/Sc1ncn[nH]1)c1ccc(Cl)cc1	6.21% (inactive)
O=C(/C=C/NNC(=O)c1ccc(Cl)cc1)c1ccccc1	2.77% (inactive)
CCC(=O)NCCCc1nc(-c2ccccc2)no1	-4.65% (inactive)
COc1ccccc1N1CCN(C(=O)Cn2nc3n(C)c4ccccc4n3c(=O)c2=O)CC1	0.2% (inactive)
COc1ccccc1NCC(=O)n1nc(C)cc1C	-3.99% (inactive)
Cc1ccc(-c2csc(NC(=O)CSc3nc4ccccc4o3)n2)cc1	65.3% (inactive)
CCS(=O)(=O)c1ccc2oc(SCC(=O)NCCc3ccccc3)nc2c1	3.18% (inactive)
O=C(CSc1nc2ccccc2o1)c1ccccc1	9.75% (inactive)
O=C(CSc1nc2ccccc2o1)Nc1nncs1	2.93% (inactive)
Cc1occc1-c1nnc(SCC(=O)Nc2ccccn2)o1	10% (inactive)
COc1ccc(CCNC(=O)CSc2nc3ccccc3o2)cc1	96.4% (inactive)
Cc1occc1-c1nnc(SCC(=O)NCCc2ccccc2)n1Cc1ccccc1	-7.81% (inactive)
O=C(CSc1nc2ccccc2o1)Nc1ccccc1	-0.33% (inactive)
Cc1ccc(NC(=S)Nc2cc(C)on2)cc1	4.76% (inactive)
COc1ccc(NC(=O)C2CCCN(S(=O)(=O)c3cccc4nonc34)C2)cc1OC (configuration not stated)	0.88% (inactive)
CCOC(=O)c1c(-c2ccc(C)s2)csc1N	3.65% (inactive)
Cc1nc2c(C#N)cnn2c2c1CCNN2C	-8.46% (inactive)
COc1ccccc1-c1cc(C(=O)N2CCN(c3ccc(F)cc3)CC2)no1	4.4% (inactive)
Cc1cccc(NC(=O)NNS(=O)(=O)c2ccc(F)cc2)c1	7.42% (inactive)
O=C(CN1CCN(C(=O)c2ccco2)CC1)N1CCc2[nH]c3ccccc3c2C1	7.26% (inactive)
COc1ccc(C2CC(=O)C3=C(C2)Nc2ncnn2C3c2ccccc2)cc1 (configuration not stated)	-8.64% (inactive)
Cc1nnc(NC(=O)CSc2nc3ccccc3o2)s1	-1.02% (inactive)

SMILES	inhibition
O=C(CSc1nc2ccccc2o1)Nc1nc2ccccc2s1	-3.19% (inactive)
Cc1ccccc1Cn1nnc(-c2ccc(C(=O)O)cc2)n1	-5.85% (inactive)
N#Cc1cncc(-c2ccc3c(c2)OCCOCCOCCOCCOCCO3)n1	5.9% (inactive)
Nc1nc(-c2ccc3c(c2)OCCO3)cs1	78.2% (inactive)
Cc1ccc(-n2ncc3c2ncn2c(C)nnc32)cc1C	14.5% (inactive)
NC(=O)c1ccc(-c2csnn2)cc1	0.58% (inactive)
CC(C)(C)C(=O)Nc1ccc(-c2csnn2)cc1	-0.28% (inactive)
Cc1ccc(NC(=O)C(C)OC(=O)c2ccc(NS(=O)(=O)c3ccc(F)c(F)c3)cc2)cc1 (configuration not stated)	-2.38% (inactive)
Cc1nc2c(c(=O)n1CCC(C)C)c1nc3ccccc3nc1n2CC1CCCO1 (configuration not stated)	2.15% (inactive)
CC1CCN(S(=O)(=O)c2cccc(-c3cn4cc(Cl)ccc4n3)c2)CC1	-1.37% (inactive)
O=C(O)CCN1C(=O)C2C3c4ccccc4C(c4ccccc43)[C@@H]2C1=O (some centres not stated)	-2.72% (inactive)
CC(=O)Nc1ccc(NC2=Nc3ccccc3N3C2=Nc2c(c(C)nn2-c2ccccc2)C3c2ccccc2)cc1 (configuration not stated)	75.1% (inactive)
Cc1ccccc1-n1nc(C)c2c1N=C1C(Cl)=CC(Cl)=CN1C2c1ccc(C(=O)O)cc1 (configuration not stated)	-4.15% (inactive)
CCCc1nnc(NC(=O)OCC)s1	4.01% (inactive)
CC(NC(=O)C1CC1)C(c1cccs1)N1CCOCC1 (configuration not stated)	4.47% (inactive)
O=C(CSc1nnc(Cc2ccccc2)o1)c1ccc(F)cc1	6.24% (inactive)
Cn1c(NC(=O)/C=C/c2ccco2)cc(=O)n(C)c1=O	-0.44% (inactive)
COc1ccc(NC(=O)c2sc3nc(Cc4ccccc4)cc(C(F)(F)F)c3c2N)cc1OC	7.82% (inactive)
Nc1c(C(=O)NC23CC4CC(CC(C4)C2)C3)sc2nc3c(c(C(F)(F)F)c12)CCC3	-10.2% (inactive)
CCNC(=S)Nc1sc2c(c1C#N)CCC(C)C2 (configuration not stated)	9.49% (inactive)
Cc1ccc(N2CN=C3SCC(=O)N3C2)cc1C	73.8% (inactive)
Cc1cc(C)cc(N2CN=C3SCC(=O)N3C2)c1	4.22% (inactive)
CN(C)c1ccc(N2CN=C3SCC(=O)N3C2)cc1	-6.22% (inactive)
O=C1CSC2=NCN(c3ccccc3)CN12	5.48% (inactive)
O=C1CN(C(=S)Nc2ccc(OC(F)F)cc2)CCN1	5.94% (inactive)
CCOc1cc(C=O)cc(Br)c1OCC(N)=O	-0.11% (inactive)

SMILES	inhibition
COc1ccc(/C(O)=C2/C(=O)C(=O)N(CCN3CCOCC3)C2c2cccnc2)cc1OC (configuration not stated)	-6.27% (inactive)
COCc1cc(Sc2ccc(Cl)cc2)nc(C)n1	18.1% (inactive)
Cc1nc(CS(=O)c2ccc(Cl)cc2)cc(N2CCOCC2)n1 (configuration not stated)	5% (inactive)
Cc1ccc2nsnc2c1S(=O)(=O)N1CCCC1	-7.86% (inactive)
CC(C)CCn1c(=O)c(C(=O)Nc2ccccc2S(N)(=O)=O)c(O)c2ccccc21	-11.9% (inactive)
CCOC(=O)Cc1csc(NC(=O)c2c(O)c3c(n(CC(C)C)c2=O)CCCC3)n1	71.9% (inactive)
CCCCCCCCn1c(=O)c(C(=O)OCC)c(O)c2ccccc21	7.93% (inactive)
CCCCCn1c(=O)c(C(=O)OCC)c(O)c2ccccc21	-3.26% (inactive)
O=c1cc(CN2CCCCC2)nc(C2CC2)[nH]1	3.51% (inactive)
Oc1ccc(-c2nccc(-c3cccs3)n2)cc1	-3.17% (inactive)
Cc1ccc(C(=O)Nc2nccc(-c3cccs3)n2)cc1	-6.72% (inactive)
Cc1ccc(C(C)C)c(OCC(O)CN2CCN(CCO)CC2)c1 (configuration not stated)	2.52% (inactive)
CN(C)/C=N/c1c(C#N)cnn1C	-9.88% (inactive)
O=C(O)c1ccc(CN2C(=O)c3ccccc3S2(=O)=O)cc1	-3.5% (inactive)
Cc1ccc(C(C#N)c2ccc3c(C(F)(F)F)cc(C(F)(F)F)nc3n2)cc1 (configuration not stated)	12% (inactive)
N#CC(c1ccccc1)c1ccc2c(C(F)(F)F)cc(C(F)(F)F)nc2n1 (configuration not stated)	-11.8% (inactive)
Cc1ccc2nc(-c3cccnc3)oc2c1	-9.72% (inactive)
Cc1ccc(C)c(-c2nc3cc(N)ccc3o2)c1	77.1% (inactive)
CCc1ccc2oc(-c3cc(N)ccc3Cl)nc2c1	1.18% (inactive)
Cc1ccc2nc(-c3cc(N)cc(N)c3)oc2c1	56.3% (inactive)
Nc1cccc(-c2nc3cc(S(=O)(=O)c4ccc5oc(-c6cccc(N)c6)nc5c4)ccc3o2)c1	-1.41% (inactive)
Cc1ccc(-c2nc3cc(N)ccc3o2)c(C)c1	8.94% (inactive)
CCc1ccc2oc(-c3cccc(N)c3)nc2c1	5.28% (inactive)
Nc1ccc2oc(-c3cccc4ccccc34)nc2c1	4.7% (inactive)
